# The supplement of paper PMC3334620
# Whole data set: some 33,000 sequences, median “E-score (-0.5 to 0.5)” near -0.016, cut for the highest 2% near 0.3. This is one part of a sample in which the highest values are shown more often than they occur.
# Biological target: T1, Yer184c (UniProt P39961)
# T1 sequence: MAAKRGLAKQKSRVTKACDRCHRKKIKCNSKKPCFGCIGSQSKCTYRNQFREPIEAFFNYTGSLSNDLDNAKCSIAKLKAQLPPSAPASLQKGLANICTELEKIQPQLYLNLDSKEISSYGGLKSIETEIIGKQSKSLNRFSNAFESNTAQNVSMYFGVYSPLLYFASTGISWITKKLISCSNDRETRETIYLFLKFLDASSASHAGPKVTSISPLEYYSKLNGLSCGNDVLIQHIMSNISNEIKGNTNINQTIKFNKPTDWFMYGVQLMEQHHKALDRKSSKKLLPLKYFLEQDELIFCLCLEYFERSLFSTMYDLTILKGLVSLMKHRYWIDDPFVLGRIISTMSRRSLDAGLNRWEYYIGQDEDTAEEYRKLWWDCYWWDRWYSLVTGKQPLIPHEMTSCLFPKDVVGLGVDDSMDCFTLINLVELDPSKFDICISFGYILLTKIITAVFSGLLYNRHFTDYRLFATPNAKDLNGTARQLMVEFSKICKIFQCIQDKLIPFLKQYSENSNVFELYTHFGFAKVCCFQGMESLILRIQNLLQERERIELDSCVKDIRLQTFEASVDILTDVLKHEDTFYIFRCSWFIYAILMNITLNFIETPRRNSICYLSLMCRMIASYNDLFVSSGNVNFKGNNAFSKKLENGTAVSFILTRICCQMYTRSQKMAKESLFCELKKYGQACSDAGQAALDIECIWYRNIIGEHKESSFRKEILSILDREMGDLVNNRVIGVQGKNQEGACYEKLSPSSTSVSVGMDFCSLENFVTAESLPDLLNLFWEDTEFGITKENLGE
# Test: PBM E-score (8-mer binding enrichment) (E-score (-0.5 to 0.5)); higher = stronger / more preferred TF binding
# Conditions: protein concentration: 100 nM; construct: GST-full length
# Protocol: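 Universal 'all 10-mer' protein binding microarrays (Agilent AMADID 015681) probed with GST-tagged S. cerevisiae TFs (full-length or DBD) made by in vitro transcription/translation (PURExpress), about 100-200 nM. Bound TF was detected with fluorescent anti-GST. Each ungapped 8-mer (which stands for itself and its reverse complement) is scored by the PBM enrichment score (E-score), a modified Wilcoxon-Mann-Whitney statistic from -0.5 to +0.5, computed with the Universal PBM Analysis Suite. Scale: above 0.35 generally sequence-specific binding.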
row,Sequence,PBM E-score
1,ATCCGCGG,0.359
2,ACCTTTTC,-0.076
3,CGAACCCA,-0.0147
4,AAACCTGG,-0.147
5,ACGTTGCC,-0.14
6,AGCCGGTA,0.306
7,CCCTTTGA,-0.266
8,CCGGTAAC,0.259
9,AAGAATTA,0.134
10,GAGGTCGA,-0.158
11,CCGGATTC,0.33
12,CGCTTTAC,-0.137
13,ACCCCGCA,-0.0654
14,GCGGAAGC,0.105
15,CCCGGAAC,0.298
16,AGGCATGG,-0.0826
17,CCTAATGC,-0.233
18,ATGCCAAA,-0.0656
19,CAGATCGA,-0.0498
20,AGGCTCAC,-0.273
21,AACGTAAT,-0.0198
22,GGGCGATA,-0.222
23,GACTGGTA,0.00991
24,CGCGGATC,0.13

row,Sequence,PBM E-score
1,ACCATCAG,-0.101
2,CCTCGAGG,-0.112
3,CCGTCCAA,-0.024
4,ACTTCCGG,0.335
5,GAAAGCTA,0.00964
6,GCGCCGTA,0.247
7,AGGGATGA,-0.133
8,CCGGACAG,0.324
9,GGCGCCAA,-0.0615
10,GCGGAACA,0.237
11,AGGCAAGA,-0.112
12,CACGTTCG,-0.203
13,TAATATTA,0.381
14,AGCTAGCC,-0.0869
15,CAATCTGC,-0.14
16,AATGGTAC,-0.00404
17,ATTAACCA,-0.114
18,GACGGCCA,-0.117
19,CGGATACG,0.247
20,CGGAGTAC,0.0421
21,GTCGCCGA,0.219
22,AGTAACCG,0.117
23,AATTCGGC,0.24
24,GCCCCGGA,0.234

row,Sequence,PBM E-score
1,AAGCCCAA,-0.106
2,TAATTATA,0.322
3,TGGCCGAA,0.295
4,GACCATCC,-0.237
5,CCGCCGAG,0.304
6,GCGAATAA,0.0477
7,CCGAAAAC,0.243
8,ACGCCGGC,0.423
9,TCTAACCA,0.0158
10,ACTAGCGG,-0.0521
11,CGCCGATC,0.129
12,ATCTTCAA,0.187
13,AGTGCCTG,-0.132
14,CCCGGCCC,0.161
15,GGCGATTA,0.0843
16,GGCCGGGA,0.292
17,AGCTCGGG,0.138
18,ATATAACC,-0.0755
19,CGGCACCC,0.048
20,ACATCGGA,0.223
21,AAAGATAT,0.0801
22,GAAGCAAA,-0.0663
23,ACCGAAGA,0.344
24,AGGCTTCA,-0.108

row,Sequence,PBM E-score
1,GCAGCAGC,-0.0995
2,CTTGGTCC,0.0693
3,GCCTGCTA,-0.0406
4,GATGAGCA,0.0238
5,ACGGAATC,0.301
6,AGCTGGAC,-0.0983
7,CGGTACCA,0.0778
8,ACTTCACC,0.18
9,CCACCGGA,0.346
10,ACGCGACA,-0.0168
11,ATTCCCCG,0.117
12,CCGCGGTC,0.205
13,GCCGTAGA,0.322
14,ATCATTCA,0.195
15,TCATAGGA,-0.0683
16,ATTGCCGG,0.348
17,GCCGGCAC,0.422
18,CATAATTA,0.233
19,TGGGAAAA,-0.0424
20,CACGCCGA,0.153
21,GTCGGCAA,0.263
22,ATTTTCGG,0.377
